# In the library only some 21% were active in any assay of this set; here they are far more common.
# TDP1 cell noCPT: qHTS for Inhibitors of human tyrosyl-DNA phosphodiesterase 1 (TDP1): qHTS in cells in absence of CPT; Potency, µM (titrated, usually from 46.2 µM), without a hit: at the highest dose activity change, negative = growth inhibition, usual class: inhibitors; AID 686978, 2013; DT40 Tdp1-/- hTDP1 cells, no CPT, ATP luminescence, 48 h; 420,000 tested, 15% active; also: potency is read from the fitted curve at half-maximal effect; nearly all actives have a fitted effect of over 55% in size
#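 Cells were dispensed at 400 per well, compounds added by pin tool, plates incubated ≥48 hr at 37 °C, then CellTiter-Glo added for 30 min at room temperature before luminescence reading. Line: DT40 Tdp1-/- complemented with hTDP1; camptothecin omitted.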
# DT40 TDP1 CPT: qHTS for Inhibitors of human tyrosyl-DNA phosphodiesterase 1 (TDP1): qHTS in cells in presence of CPT. AID 686979, 2013. chicken DT40 Tdp1-/-;hTDP1 cells + 20 nM CPT, ATP luminescence, 48 h. 420,000 tested, 12% active. Potency, µM (doses to about 46.2 µM), without a hit: at the highest dose activity change, negative = growth inhibition, actives largely listed as inhibitors; also: potency is read from the fitted curve at half-maximal effect; nearly all actives have a fitted effect of over 55% in size
#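 Cell growth measured by CellTiter-Glo luminescence after a minimum 48 h, 37 C compound exposure with 20 nM CPT in Tdp1-knockout DT40 cells stably expressing hTDP1, seeded 400/well; qHTS titration format.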
# VP16 counter: VP16 counterscreen qHTS for inhibitors of ROR gamma transcriptional activity; Drosophila S2 Gal4-VP16 UAS-luciferase, luminescence, 20 h; 310,000 tested, 3.5% active; Potency, µM (titrated, usually from 53.6 µM), inactives show at the top dose activity, negative = inhibition, most hits filed as inhibitors;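 also: Gal4-VP16 expression switched on by copper sulfate through the metallothionein promoter; potency is read from the fitted curve at half-maximal effect; nearly all actives have a fitted effect of over 50% in size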
# IL1B secr inh: qHTS for Inhibitors of Inflammasome Signaling: IL-1-beta AlphaLISA Primary Screen; THP-1 LPS/ATP IL-1B secretion, AlphaLISA, 16 h; active compounds read low; activity change, % at 57.5 µM; 360,000 tested, 4.7% active; in the data active = activity change below about -50%; inconclusive = mostly about -30% to -49%
#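 THP-1 cells pretreated 1 hr with compounds (up to 57.5 uM final), then stimulated with LPS (250 ng/mL final) plus ATP (1.25 mM final); secreted IL-1B measured by AlphaLISA after 16 hr, decreased signal indicating inhibition.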
# RORg inh: qHTS for inhibitors of ROR gamma transcriptional activity. Potency, µM (series often up to 53.6 µM), inactives show at the top dose activity change, negative = inhibition, usual class: inhibitors. 310,000 tested, 5.4% active. Drosophila S2 Gal4-RORgamma UAS-luciferase reporter, 20 h. Nuclear receptor ROR-gamma (Mus musculus), P51450. AID 2551, 2010; also: potency is read from the fitted curve at half-maximal effect; nearly all actives have a fitted effect of over 60% in size
# Target sequence (P51450 whole entry, looked up, the tested form may be a part): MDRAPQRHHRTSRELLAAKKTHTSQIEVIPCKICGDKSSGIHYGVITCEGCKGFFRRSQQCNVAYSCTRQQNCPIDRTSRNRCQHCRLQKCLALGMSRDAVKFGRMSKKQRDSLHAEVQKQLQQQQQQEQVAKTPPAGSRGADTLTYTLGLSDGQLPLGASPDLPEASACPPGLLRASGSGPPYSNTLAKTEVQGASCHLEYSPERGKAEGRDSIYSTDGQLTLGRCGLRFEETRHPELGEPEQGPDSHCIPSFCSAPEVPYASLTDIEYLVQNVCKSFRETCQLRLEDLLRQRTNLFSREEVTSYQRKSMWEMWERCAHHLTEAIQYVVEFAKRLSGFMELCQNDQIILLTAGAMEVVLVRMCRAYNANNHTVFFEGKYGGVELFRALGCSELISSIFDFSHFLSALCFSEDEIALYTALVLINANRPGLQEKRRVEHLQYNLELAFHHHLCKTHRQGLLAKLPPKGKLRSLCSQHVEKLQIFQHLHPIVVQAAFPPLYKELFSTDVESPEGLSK
#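 Stable Schneider cell line, Gal4 DNA-binding domain fused to ROR gamma, UAS-luciferase. Cmpd 1 hr RT → CuSO4 700 uM final → 20 hr RT → luciferase reagent 10 min → luminescence.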
# ELG1 DNA repair: qHTS screen for small molecules that inhibit ELG1-dependent DNA repair in human embryonic kidney (HEK293T) cells expressing luciferase-tagged ELG1; HEK293T ELG1-luciferase reporter, luminescence, 16 h; DNA damage induced by 5-fluorouridine; Potency, µM (top dose mostly 46.1 µM), for inactives: top-dose activity change, negative = inhibition, hits mostly inhibitors; 330,000 tested, 2.3% active; AID 504467, 2011; also: potency is read from the fitted curve at half-maximal effect; nearly all actives have a fitted effect of over 55% in size
#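 DMSO vehicle served as the neutral condition. Each well held 2,000 cells given 5-fluorouridine plus compound; after 16 hr at 37 °C/5% CO2, ONE-Glo was added and luciferase measured 30 min later.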
# Active calls of the source: *; u = inconclusive; x = not tested or not shown; [ ] = remark or other dose. Unless noted, calls follow the shape of the dose curve; as a rule, active = well fitted curve in the direction sought with a large enough effect; inconclusive = small, poorly fitted or top-dose-only effect, or another doubt; inactive = no such curve, though single readings can be large; an effect the other way counts as inactive or inconclusive. % is scaled to controls: 0 for no effect and ±100 for the full control effect.
SMILES,TDP1 cell noCPT,DT40 TDP1 CPT,VP16 counter,IL1B secr inh,RORg inh,ELG1 DNA repair
C=CCC[C@H](Cc1ccc(F)cc1)C(=O)OC[C@@H](Cc1c[nH]c2ccccc12)NC(=O)[C@H](CC=C)CC(=O)NCCO,16µM*,21µM*,x,0,x,u
Cc1ccc(CNC(=O)CN(C(=O)C2(C)CC(=O)N=C3C=CC=CN32)c2ccccc2F)cc1 (centres undefined),u,-15%,4%,12,0%,5%
O=C(C(c1ccccc1)N1CCOCC1)N1CCOCC1 (centres undefined),u,-17%,15%,27,-27%,x
CCCN(C)C1CN(Cc2cn(Cc3cc(C)cc(C)c3)nn2)S(=O)(=O)C1 (centres undefined),-6%,1%,x,46,x,x
CC(Oc1ccc(Br)cc1)C(=O)Nc1nc(-c2ccccn2)cs1 (centres undefined),3.3µM*,4.6µM*,3.2µM*,-99*,2.5µM*,u
COc1ccc(OCc2n[nH]c(=S)n2-c2ccc(C)cc2)cc1,1%,15%,u,13,2.2µM*,-2%
CCC(=O)N1CCc2cc(Br)cc(S(=O)(=O)N3CCCCC3CC)c21 (centres undefined),21µM*,u,0%,17,14%,-3%
CCS(=O)(=O)Nc1ccc(C2=NN(C(=S)Nc3ccccc3)C(c3ccco3)C2)cc1 (centres undefined),16µM*,16µM*,4%,-14,-34%,u
C=CCn1c(-c2ccccc2)c[nH]c1=S,u,26µM*,u,-1,-29%,u
Cc1cccc(N2CCN(S(=O)(=O)c3c(C)[nH]c(C)c3C(=O)N3CCCCC3)CC2)c1C,u,21µM*,3%,-51*,24%,-2%
COc1ccc(OC(C)C(=O)N2CCc3ccccc3C2)cc1 (centres undefined),21µM*,u,12%,35,2%,-16%
Cc1cccn2c(=O)c(C(=O)NC3CCCCC3)c(O)nc12,18µM*,18µM*,8%,-3,-36%,u
Cc1ccc2c(CNC3CCCC3)c(C(=O)O)n(Cc3ccc(F)cc3)c2c1,-18%,-7%,x,x,x,x
CCC(=O)c1ccc(N2CCN(C(=O)COc3ccccc3F)CC2)c(F)c1,13µM*,u,u,32,-9%,u
C[C@@H]1COC(=O)[C@@H](Cc2ccc(F)cc2)C/C=C\C[C@H](CC(=O)N(CCO)Cc2ccccc2)C(=O)N1,u,u,x,-8,x,u
Cn1ncc(Cl)c(Oc2ccccc2)c1=O,3%,-2%,-6%,5,7%,29%
COc1ccc2nc(NNC(=O)COc3ccccc3)sc2c1,-1%,-5%,-7%,22,7.1µM*,u
c1ccc(CN2CCN(C(c3ccccc3)c3nnnn3Cc3ccccc3)CC2)cc1 (centres undefined),18µM*,u,3%,-58*,40%,u
O=C(NCCN1C(=O)S/C(=C\c2cccnc2)C1=O)C1=NN(c2ccccc2)C(=O)CC1,23µM*,u,4%,0,-29%,3%
COc1ccc([C@@H]2Sc3ccccc3NC(=O)[C@@H]2O)cc1,2%,8%,x,5,x,x
Cc1ccc(C(=O)Nc2c(-c3ccccc3)nc3ccccn23)cc1,-23%,-30%,x,x,x,x
C[C@H](CO)N1C[C@H](C)[C@@H](CN(C)Cc2cncnc2)Oc2cc(Br)ccc2S1(=O)=O,u,u,x,-22,x,x
Cc1nc2nncn2c(NCc2ccc(Cl)cc2)c1C,0.82µM*,2.6µM*,x,x,x,x
CC1CCCCC1NC(=O)CCCCCn1c(=S)[nH]c2ccccc2c1=O (centres undefined),u,u,7%,2,16µM*,u
COCc1cc(C)nc(Sc2nc3c(c(=O)n(C)c(=O)n3C)n2C)c1C#N,3%,-7%,-13%,0,30%,0%
SMILES,TDP1 cell noCPT,DT40 TDP1 CPT,VP16 counter,IL1B secr inh,RORg inh,ELG1 DNA repair
COc1cc(-c2cnc3c(NC=O)cc(-c4ccsc4)cn23)cc(OC)c1OC,0.16µM*,0.18µM*,x,135,x,x
O=C(COC(=O)CNC(=O)c1ccc(Cl)cc1Cl)NC1CCCCC1,-2%,9%,6%,-6,8%,u
O=C(C[N+]1(CC#Cc2ccccc2)CCCCC1)c1ccc(Cl)cc1,3.7µM*,12µM*,11%,-57*,9%,u
CN1CCC(=O)N(C(CSc2ccc(Br)cc2)c2ccccc2)CC1 (centres undefined),x,x,-2%,x,22%,x
CS(=O)(=O)N1CCC(C(=O)Nc2cc(C(F)(F)F)ccc2Cl)CC1,1%,-3%,-2%,-3,0%,1%
Cc1ccc(CN(C(=O)c2ccc(F)cc2)c2ccccn2)o1,u,-3%,x,x,x,x
CN1C(=O)C2(C(C#N)=C(N)N(c3cc(Cl)cc(Cl)c3)C3=C2C(=O)CCC3)c2ccccc21 (centres undefined),u,u,1%,0,-8%,10µM*
NC(=O)c1c(NC(=O)CN2C(=O)CCC2=O)sc2c1CCCCC2,-20%,-5%,3%,0,u,u
CCOc1ccc(S(=O)(=O)N2CCN(C(=O)C3CC3C)CC2)cc1 (centres undefined),u,-16%,x,8,x,-8%
CC(=O)c1ccc(NC(=O)CC2Nc3cccc4cccc(c34)NC2=O)cc1 (centres undefined),16µM*,18µM*,-4%,-13,8%,21µM*
CC(=O)NCCNc1ncnc2ccc(-c3ccccc3C(F)(F)F)cc12,u,u,-5%,x,-12%,x
Cc1ccc(C(=O)C=CNNC(=O)c2ccccc2)cc1,u,u,7.1µM*,6,13µM*,u
Cc1ccc(Nc2nnc(-c3ccc(C)c(S(=O)(=O)N4CCN(C)CC4)c3)c3ccccc23)cc1,16µM*,18µM*,x,x,x,x
CC[C@H](C)[C@H](NC(=O)OCc1ccccc1)C(=O)OCC(=O)N1CCN(c2ccc(F)cc2)CC1,u,u,x,-7,x,x
CCCNC(=O)C1CC(=O)N(c2ccc(OCc3ccc(Cl)cc3)cc2)C1 (centres undefined),8.2µM*,u,-8%,15,8%[1.91 µM],u
CCN(C(=O)CSc1nc2ccccc2[nH]1)C1CCS(=O)(=O)C1 (centres undefined),10%,6%,x,-1,x,18%
COC(=O)C1CCN(S(=O)(=O)Cc2ccccc2)CC1,-25%,-12%,1%,0,11%,10%
